Source: PubChem (National Center for Advancing Translational Sciences (NCATS))
The sample as a whole holds a higher share of hits than the screen did.
Pf Dd2 inh – inhibitors of Plasmodium falciparum Dd2 growth. P. falciparum Dd2 growth, SYBR Green, 72 h. Potency, µM (highest dose often 28.9 µM), for inactives: at the highest dose activity, negative = inhibition, most hits filed as inhibitors. 120,000 tested, 4.3% active. AID 1347417; active = well fitted inhibition curve with a large enough effect;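 also: plate controls were DMSO vehicle for no effect and reference drug for full effect; nearly all actives have a fitted effect of over 65% in size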
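Readout: SYBR Green fluorescence, 485 nm excitation, 535 nm emission, after ~16 h lysis at 37C. Before that, Dd2-infected red cells (2.5% hematocrit) grew 72 h with compound, 29 uM top final concentration.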
* hit, by the source's call; i = inactive; ! = not confirmed by another sample; [ ] = remark or other dose. Potency is read from the fitted curve at half-maximal effect.

SMILES	Pf Dd2 inh
Clc1ccc2oc([C@H]3CCN(Cc4cccs4)C3)nc2c1	-20%[44.1 µM]
Cc1cc(=O)n(CC(=O)Nc2ccc(Cl)cc2)c(N2CCC(C)CC2)n1	11µM*
c1cncc(Nc2cc3c(cn2)CN(Cc2ccc4[nH]ccc4c2)CCN3)c1	2.8µM*
COc1ccc(CN[C@H]2C[C@H]3C(=O)NC[C@@H](CCC(=O)N4CCC(O)CC4)N3C2)cc1	14%[44.1 µM]
CC(C)NC(=O)N[C@H]1C[C@@H](Cc2cc(CN3CCN(c4ccccc4)CC3)on2)C1(C)C	10µM*
CN1CCN(c2nccc3c(=O)cc(N(C)C4CCOCC4)oc23)CC1	i
Cc1ccc(O)c(NC(=O)c2cc(-c3ccccc3O)no2)c1	2.2µM*
COc1ccc(-c2ccccc2C=O)cc1	8%[44.1 µM]
Cc1ccc(CNC(=O)c2ccc3c(c2)N(C)C2CCCN2C3=O)cc1 (stereo not drawn)	i
Cc1ccc2nc(C3CCCN(CC4CCCC4)C3)[nH]c(=O)c2c1 (stereo not drawn)	8.9µM*!
O=C1NC(=NC2CCCC2)C2(CCCN([S+](=O)([O-])c3ccccc3)C2)N1c1cc(F)cc(F)c1 (stereo not drawn)	-20%
O=S(=O)(N[C@H]1CO[C@H]2[C@@H]1OC[C@@H]2n1cc(-c2ccccn2)nn1)c1cccc2cccnc12	i
CCSCCNC(=O)c1c(C)noc1-c1ccc(OC)cc1	-18%
Cc1c(C(=O)OC2CCCCCC2)[nH]c2c1C(=O)CC(c1ccccc1Cl)C2 (stereo not drawn)	10µM*
O=C(Nc1cc(F)c(F)c(F)c1)N1CCC(OC2CCN(Cc3ccccc3)CC2)CC1	i
CCOc1ccccc1CN1CCC2(CCN(C(=O)NC3CCCC3)CC2)Oc2ccccc21	-4%
COc1ccc(-c2nc(C(C)C)nc3c2CCN(C(=O)NC2CCCC2)CC3)cc1	-3%
CC1=C[C@@H](CNCCN2CCOCC2)[C@H](C(C)C)C[C@H]1Cc1nnc(-c2ccccc2)o1	4µM*
Cc1ccc(NC(=O)[C@H](CSCc2ccccc2)N2Cc3ccccc3C2=O)cc1	i
CCCS(=O)(=O)c1ncc(Cl)c(C(=O)N(Cc2ccccc2)Cc2ccco2)n1	8%
COc1ccc(Nc2oc(-c3ccc(COc4ccccc4C)o3)nc2C#N)cc1	11µM*
CCCN1C(=O)Cc2ccccc2C1C(=O)NCc1cccc(C)c1 (stereo not drawn)	-22%
O=C(N[C@@H]1CN(C(=O)Nc2cccc(C(F)(F)F)c2)CCC[C@H]1O)c1ccc(OCc2ccccc2)cc1	7.1µM*
O=C(Cn1ccn2nc(-c3ccccc3)c(CO)c2c1=O)Nc1ccc(Cl)cc1	24%
COCCNC(=O)[C@@H]1CCC[C@@H](NC(=O)c2cc(C)n(C)n2)CN(C)C(=O)C1	37%[44.1 µM]
SMILES	Pf Dd2 inh
CC(C(=O)N1CCCN(S(=O)(=O)c2ccccc2)CCC(=O)NCC1)c1ccccc1 (stereo not drawn)	-7%
Cc1ccccc1OCC(=O)c1ccc2c(c1)N(CC(=O)NCc1ccco1)C(=O)CO2	i
COc1ccc2nc(C[C@@H]3C[C@@H](C(C)C)[C@H](CNCc4ccccn4)C=C3C)[nH]c2c1	0.63µM*
COCCNC(=O)c1ccc2c(c1)C1(CCN(C)C1)CN2Cc1csc(C)n1 (stereo not drawn)	i
CSCC(=O)NCCC[C@H](NC(=O)[C@@H]1[C@@H](NC(=O)Nc2ccc(F)cc2F)CCN1C(=O)CSC)C(N)=O	-17%
CCCC(=O)N1CCC(O)(c2ccccc2)[C@H](N2CCCC2)C1 (stereo partly drawn)	i[5.79 µM]
Cc1cn2nc(-c3nc(C4CCCN(C(=O)Cc5cccc(F)c5)C4)no3)cc2c(=O)[nH]1 (stereo not drawn)	4µM*
CNC(=O)[C@@H](C1CC1)N1CCC[C@H]1C(=O)NCc1cccnc1	33%[44.1 µM]
NC(=O)c1cccc(-c2cc(-c3cccnc3)c3cncn3c2)c1	-4%[44.1 µM]
COc1ccc2c(ccn2CCNC(=O)Cn2nc3c(cc2=O)CCCCC3)c1	i
C[S+](=O)([O-])c1ccc(-c2nc(C(=O)N3CCOCC3)n3ccncc23)cc1	7.9µM*
O=C(Cn1cc(C(=O)c2ccco2)c2ccccc21)Nc1ccc(Br)cc1	-15%
Cc1cc(NC(=O)CSc2nc3c([nH]c4ccccc43)c(=O)n2-c2ccc(Cl)cc2)no1	-3%
COC(=O)c1ccc(NC(=O)c2c(NCc3ccc(C)o3)sc3c2CCCC3)cc1	10µM*
Cc1cc(C)c(S(=O)(=O)NCC2CCC(C(=O)NCCc3ccccc3)CC2)c(C)c1 (stereo not drawn)	-17%
CCc1nc(C)c(C(=O)N2C[C@@H](CN3CCOCC3)[C@@H](CO)C2)o1	-15%
Cc1nn2c(=O)cc(COC(=O)c3ccc(NC(=O)CCc4ccccc4)cc3)nc2s1	-26%
COCC1CN(C2CCC2)CC12CCN(C(=O)c1cn(C)cn1)CC2 (stereo not drawn)	14%
CCc1ccc(NS(=O)(=O)c2ccc3[nH]cc(C(=O)NCCc4ccccc4)c(=O)c3c2)cc1	-13%
O=C(NCC1CC1)c1cccc(OC2CN(Cc3ccc(F)cc3Cl)C2)c1	11µM*
Cc1ccc(CCNC(=O)c2ccc(CSCc3ccccc3C)o2)cc1	18%
CN(Cc1ccc(F)cc1)C(=O)c1ccc(F)cc1	-12%[44.1 µM]
CCOC(=O)c1ccc(NC(=O)Cn2c(N3CCC(C)CC3)nc(C)cc2=O)cc1	-28%
COc1ccccc1-c1ncc[nH]1	65%[76.6 µM]
O=C(NC1CCCCC1)N1c2ccccc2CC1c1noc(C2CCOCC2)n1 (stereo not drawn)	-5%
SMILES	Pf Dd2 inh
O=C(Cc1ccccc1F)N1CCC(c2noc(-c3ccncc3)n2)C1 (stereo not drawn)	12%[5.79 µM]
CCCc1nc(C(=O)NC(CC)c2ccc(S(C)(=O)=O)cc2)cs1 (stereo not drawn)	5%
O=C1Nc2ccccc2C12CCN(Cc1ccsc1)CC2	13%[44.1 µM]
Cc1cccc(S(=O)(=O)c2cn(C)c3cc(N4CCCCCC4)c(F)cc3c2=O)c1	i
CC(C)C1CN(C(=O)CN2CCCCC2=O)CCCN1Cc1ccc(F)cc1 (stereo not drawn)	-10%
CC(C)(CC(=O)O)CC(=O)N[C@H]1C[C@H]2C(=O)Nc3ccc(/C=C/c4ccccc4)cc3C(=O)N2C1	26%
CC(C)CC(=O)N1CCOCC12CCN(Cc1ccc(C(C)C)cc1)CC2	-9%[44.1 µM]
CC(=O)Nc1ccc(CN2CCC(N3Cc4ccccc4C3=O)CC2)cc1	0%
O=C(CN1C(=O)NC(c2ccccc2Cl)C2=C1COC2=O)NCc1ccccc1Cl (stereo not drawn)	-19%
Cc1nn(CCC#N)c(C)c1[C@@H]1C=C[C@@H](NC(=O)NC(C)C)C1	-6%[44.1 µM]
CCOC(=O)c1ccc(N2C(=O)c3n[nH]c(-c4cccs4)c3C2c2ccc(O)c(OC)c2)cc1 (stereo not drawn)	53%
CCOC(=O)c1c(NC(=O)/C=C/c2ccc(C)cc2)sc(C(C)=O)c1C	7%
O=C(CCC1CCCN(Cc2cccnc2)C1)Nc1ccccc1F (stereo not drawn)	-22%
CC(C)(C)CN1CCOC[C@H]1c1ncc(-c2ccccc2)[nH]1	i
FC(F)(F)c1ccc2nc([C@H]3CCN(Cc4ncc[nH]4)C3)[nH]c2c1	i
COc1ccc(F)c(CN2CCC(CO)(CN3CCCC3)CC2)c1	i
CCOC1CCN(C(=O)c2cnc(Cc3c(Cl)cccc3Cl)[nH]c2=O)CC1	-1%
O=C1NC2(CCN(C(=O)c3ccc4c(c3)OCO4)CC2)Oc2ccccc21	i
